PubChem BioAssay (NCI)
The panel holds about 83,000 compounds, 20% with a hit somewhere; the sample as a whole holds those more often.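 How to read the values: 0–100, growth inhibition (40 = 60% inhibited); 0, no net growth; -100 to 0, cell death (-40 = 40% of starting cells died; -100 = all dead).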 The source made the active and inactive calls. The calls were made as follows: active = growth percent below 10; inactive = the rest.

What follows are molecules tested on HCT-116 colon (assay: NCI-60 one-dose screen, 48 h (100 = growth as untreated, 0 = no growth, -100 = all killed)). Settings: 10 µM unless noted.

Compound | growth
CC(=O)OC[C@@]1(C)C2CC[C@]3(C)C(CC=C4C5CC(C)(C)CC[C@]5(C(=O)Nc5ccc(F)cc5)CC[C@]43C)[C@@]2(C)C[C@@H](OC(C)=O)[C@@H]1OC(C)=O (some centres undefined) | 22.9% (inactive)
CC1(C)CC[C@]2(C(=O)O)CC[C@]3(C)C(=CCC4[C@@]5(C)C[C@@H](O)[C@@H]6OC(c7ccccc7Br)OC[C@@]6(C)C5CC[C@]43C)C2C1 (some centres undefined) | 6.88% (active)
Nc1nc(C(F)(F)F)cs1 | 111% (inactive)

The molecules below were run on HCC-2998 colon in the same assay as above. Settings: 10 µM unless noted.

Compound | growth
CC1(C)CC[C@]2(C(=O)O)CC[C@]3(C)C(=CCC4[C@@]5(C)C[C@@H](O)[C@@H]6OC(c7cccc(Br)c7)OC[C@@]6(C)C5CC[C@]43C)C2C1 (some centres undefined) | 34.8% (inactive)
CCOC(=O)/C=C/c1cccc2c1C(=O)NC(C)(c1cc3cc(Br)ccc3oc1=O)N2 (centres undefined) | 68.8% (inactive)
COc1cc(OC)c2c3nc4cc(C)c(C)cc4nc3n(CCN(C)C)c2c1 | 77.1% (inactive)
COc1ccc(N2N=C(c3ccc4c(c3)OCO4)CC2c2cccc(NC(=O)CCCNS(=O)(=O)c3ccc(F)cc3)c2)cc1 (centres undefined) | 60.1% (inactive)
Cc1ccc(NC(=O)CN2CCN(c3ncnc4c3cnn4-c3ccccc3)CC2)cc1 | 102% (inactive)
CN(C)CCn1c2ccccc2c2nc3cc4ccccc4cc3nc21 | -82.1% (active)
Cc1ccc(C2CC(c3ccc(S(=O)(=O)NCCNc4nc(Nc5ccc(F)cc5)nc(N(C)C)n4)cc3)=Nc3c(N)nc(N)nc3N2)cc1 (centres undefined) | 32.4% (inactive)
O=c1onc(-c2cc3ccccc3nc2Cl)n1-c1cccc2ccccc12 | 71.1% (inactive)
CCCS(=O)(=O)N1CCCC(C(=O)Nc2nc3ccc(NC(=O)c4ccc(F)c(OC)c4F)cc3s2)C1 (centres undefined) | 72.5% (inactive)
CN(C)c1nc(NCCNS(=O)(=O)c2ccc(C(=O)/C=C/c3ccc(F)cc3)cc2)nc(Nc2ccc(F)cc2)n1 | -95.9% (active)
O=C(CCN1C(=O)/C(=C/c2ccc(F)cc2)SC1=S)N1CCOCC1 | 113% (inactive)
O=c1[nH]c2ccccc2cc1CSc1nccc(-c2ccc3ccccc3c2)n1 | 83.5% (inactive)
CC(=O)Nc1ccc(-n2cnc3ccc(-c4ccc(O)cc4)cc32)cc1 | 66.3% (inactive)
CC(C)Sc1nc(NCCc2c[nH]c3ccccc23)c(C#N)c(-c2ccc(F)cc2)n1 | 21.5% (inactive)
CC(=O)c1c(N)c(C#N)cn1-c1ccc(Cl)cc1Cl | 114% (inactive)
C#CCOc1ccc(/C=N/Nc2nc(-c3ccc(Cl)cc3)cs2)cc1OC | 90.3% (inactive)

Compound | growth
C/C(=N\N=C1/C(=O)Nc2ccc(Cl)cc21)c1ccc2c(c1)Nc1ccccc1S2 | -48.2% (active)
CC12CC[C@@H]3[C@]4(C)COC(c5c(F)cccc5F)O[C@@H]4CC[C@@]3(C)[C@@H]1CC(C1=CCOC1=O)O2 (some centres undefined) | 76.7% (inactive)
NC(=S)Nc1cccc(NC(N)=S)c1 | 117% (inactive)
Cc1ccc([C@H]2C(C(=O)c3ccc(Cl)cc3)C3(N[C@@H]2c2ccccc2)C(=O)Nc2ccc(Br)cc23)cc1 (some centres undefined) | 25.7% (inactive)
CC(=O)OC[C@@]1(C)C2CC[C@]3(C)C(CC=C4C5CC(C)(C)CC[C@]5(C(=O)Nc5cccc(C)c5)CC[C@]43C)[C@@]2(C)C[C@@H](OC(C)=O)[C@@H]1OC(C)=O (some centres undefined) | 49% (inactive)
CCCSc1nc(NCCc2c[nH]c3ccccc23)c(C#N)c(-c2ccc(F)cc2)n1 | 44.4% (inactive)
Clc1ccc(-c2ccc(OCCCN3CCN(c4ccncc4)CC3)cc2)cc1 | 21.2% (inactive)
COc1ccc(C2(SCCNCc3cc(N(C)C)ccn3)c3ccccc3C=Cc3ccccc32)cc1 | -30.1% (active)
COc1ccc(C2=NN(C(C)=O)C(c3ccc(OCc4ccc(Cl)cc4)c(OC)c3)C2)cc1OC (centres undefined) | 83.4% (inactive)
CCN(CC)c1ccc(/C=N/Nc2nc(-c3ccc(C)cc3)cs2)c(O)c1 | 106% (inactive)
COc1ccc2[nH]cc(-c3nnc(N)nc3-c3cn(C)c4ncc(Br)cc34)c2c1 | 80.2% (inactive)
N/C(=N\c1nc2ccccc2s1)NC(=O)Nc1ccc(Cl)cc1Cl | -25.4% (active)
O=C(COc1ccc(NC(=O)Nc2ccc(Cl)c(Cl)c2)cc1)N=Nc1c(O)[nH]c2ccc(Cl)cc12 | -51.4% (active)
CC(=O)Nc1ccc(-n2cnc3cc(-c4ccc(O)cc4)ccc32)cc1C(F)(F)F | 33.9% (inactive)
COc1ccc2c(c1)C(=N/N=C(\C)c1ccc(OC)c(S(N)(=O)=O)c1)C(=O)N2 | 111% (inactive)
